# From PubChem BioAssay AID1234 (University of Pittsburgh Molecular Library Screening Center, 2008)
# The other results are listed elsewhere or left out. Active and inactive are the calls of the source.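 Rule for the calls: active = EC50 under a set limit for hydrogen peroxide production with the reducing agent DTT present; inactive = the rest.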
# Test: DTT-dependent H2O2 generation by redox cyclers, dose response, artefact control for MLSCN library redox annotation, biochemical, 10-point concentration response, NIH library profiling (AID 1234)
# Details: DTT-dependent redox cycling H2O2, phenol red-HRP absorbance; activation: H2O2 generation, at 50 µM, stronger effect = higher value
smiles,measurement,value
CCOC(=O)c1c(C)[nH]c2c1-c1ccccc1C(=O)C2=O,EC50,430 nM (active)
same,activation,129%
